For 51 compounds, INHIBITION results are on record in ChEMBL document CHEMBL4513216, “Probing the Open Global Health Chemical Diversity Library for Multistage-Active Starting Points for Next-Generation Antimalarials” (ACS Infect Dis, 2020).

Structures are written as SMILES. In all, about 65,000 compounds went through this assay and about 2,100 (3.2%) showed an effect of 50% or more. The median lay at about -52%. The sample as a whole holds a higher share of strong results than the screen did.

In this test the test system is Plasmodium falciparum. The experiment in a line: Screen against P. falciparum Asexual Blood Stage (ABS), at 5uM. The class given is functional, Dd2. The settings on record: tested at 5 uM.
As to `COCCNC(=O)C[C@@H]1COC[C@H]2CN(Cc3cccnc3)C[C@@H]12`, the INHIBITION was -103%.
As for `COc1ccccc1OCC(=O)N1CCN(Cc2noc(C)n2)CC1`, the INHIBITION is given as -68.9%.
Take `COc1cc(CNCC(C)O)cc(Cl)c1OCc1ccc(C)cc1` (stereo unspecified): the INHIBITION came out at 73.9%.
With `CCOC[C@@H]1CCC[C@@]12CN(Cc1cccnc1)CCO2`, the INHIBITION is recorded as -129%.
Then `COc1cc2nc(NCc3scnc3C)nc(N)c2cc1OC`, with 89.8%.
Regarding `Cc1cc(F)ccc1N1CCC(N2C[C@@H](CN(C)C)[C@@H](CO)C2)CC1`, the INHIBITION was found to be 92.6%.
For `Cc1ccc(CN2CCO[C@H]3[C@H](OCc4cccnc4)CC[C@@H]32)o1`, the INHIBITION was -70.3%.
For `CN1CCCC(CNS(=O)(=O)N2CCc3ccccc3C2)C1` (stereo unspecified), the INHIBITION was 77.4%.
In the case of `Cc1cc(C(=O)N[C@H]2COC[C@@H]2N2CCOCC2)c2ccc(F)cc2n1`, the INHIBITION is listed as -31.3%.
As to `CC(C)c1nc(CN2CCN(C(=O)Cc3ccccc3Cl)CC2)no1`, the INHIBITION is 10.3%.
As to `CN1CCO[C@@H]2CN(S(=O)(=O)c3cccnc3)C[C@@H]2C1`, the INHIBITION is -79%.
As to `CN1CCCC(c2cccc(-c3cccc(F)c3)n2)C1` (stereo unspecified), the INHIBITION is listed as 74%.
The figure for `O=C(Cc1cccnc1)N1CCC2(CC1)CCN(C1CCOC1)C2` (stereo unspecified) is -58.9%; for `Clc1ccccc1C1(c2ccnc(-c3ccncc3)n2)CCNCC1` it is 83.6%.
As to `CCN(CCN(C)C)c1nc(CCN)nc2sc(C)c(C)c12`, the INHIBITION is reported as 89.8%.
For the compound `Cc1sc2nc(C(F)(F)F)nc(N3CCCN(C)CC3)c2c1C`, the INHIBITION was 76.1%.
Consider `O=C1NC2(CCCCC2)c2nnnn2-c2ccc(Br)cc21`, for which the INHIBITION was -67.2%.
Consider `CN1C[C@H](NC(=O)c2cscn2)[C@@H]2OCCC[C@@H]21`, for which the INHIBITION worked out at -18.5%.
With `O=C1CSC(c2ccc3c(c2)OCO3)c2cn[nH]c2N1` (stereo unspecified), the INHIBITION is -10.6%.
Consider `CC(C)Nc1cc(-c2c[nH]nc2C2CCN(C(=O)C3CC3)C2)ccn1` (stereo unspecified), for which the INHIBITION is on record as 80.9%.
The figure for `O=C1CSC(c2ccsc2)c2sccc2N1` (stereo unspecified) is -15.7%; for `CC[C@@H]1N(CC2CC2)CCC[C@]12CCC(=O)N2` it is -57.5%; for `CC(Cn1cccn1)NCC(=O)N(C)Cc1ccsc1` (stereo unspecified) it is -27.7%.
For `CNC(=O)[C@H]1C[C@@H]2CN(Cc3c(C)noc3C)C[C@@H]2N1C(C)=O`, the INHIBITION is -19.9%.
`CC[C@H](C)[C@@H](CO)NC(C)Cc1ccc(C)cc1` (stereo partly specified): the INHIBITION is listed as 31.8%.
Consider `CN1CCCC(Cc2cncc(Br)c2)CC1` (stereo unspecified), for which the INHIBITION is -65%.
In the case of `COc1ccc(C)cc1CN1CCC(c2cc3ncccc3cn2)CC1`, the INHIBITION is 78.2%.
The figure for `Cc1ccc(C(=O)N2C[C@@H]3OCCN(CC4CCCC4)[C@@H]3C2)cn1` is -30%; for `Cc1nc(CN2CCCC3(CCN(c4cccnc4)C3=O)C2)cs1` (stereo unspecified) it is -34.3%; for `CN1CCN(S(=O)(=O)c2ccc(Cl)c(Cl)c2)c2cnccc21` it is 89.6%.
In the case of `CN1CCc2c(CNC(=O)c3nccn3C)cncc2C1`, the INHIBITION is recorded as -77.8%.
Turning to `CC(C)(C)C(=O)NCCNCc1ccc(Cl)c2cccnc12`, the INHIBITION is recorded as 77.7%.
The figure for `CCCc1nnc2sc(C3CCN(CC)CC3)nn12` is -55.6%; for `COCCN(CC1CC1)c1nc(CCN)nc2sc(C)c(C)c12` it is 77.5%; for `CCc1c(C)sc2ncnc(N3CC[C@@H](N4CCC(O)CC4)[C@H](O)C3)c12` it is 75.5%.
In the case of `COCc1cncc2c1CCN(Cc1cccnc1)C2`, the INHIBITION is listed as -107%.
The figure for `Cc1cccc(CC(=O)N2CCCC(N(C)CCCN(C)C)C2)c1` (stereo unspecified) is -40.55%; for `CC(NC(=O)CN1CCCC1=O)c1ccc(Cl)s1` (stereo unspecified) it is -3.71%.
For `O=C1CO[C@@H]2CN(CC3CCOCC3)C[C@H]2N1Cc1ccncc1`, the INHIBITION is -115%.
Turning to `CN1[C@@H]2CC[C@H]1CN(c1cc(Sc3cccs3)nc(N)n1)CC2`, the INHIBITION was 19.3%.
Take `Cc1ccnc(OC[C@@]23CCO[C@@H]2CCN(C2CCC2)C3)n1`: the INHIBITION amounted to -9.15%.
Take `CC(Cn1ccnc1)NCc1ccc2nonc2c1` (stereo unspecified): the INHIBITION is -108%.
Take `CN(Cc1cc(Cl)cc2cccnc12)CC1CCN(CCO)CC1`: the INHIBITION is on record as 88.7%.
For `Cc1nc(CN2CCCC(CCc3ccc(F)c(F)c3)C2)c[nH]1` (stereo unspecified), the INHIBITION worked out at 81.9%.
For the compound `COCCN1CC[C@]2(CN(Cc3cccnc3)C[C@H]2C)C1=O`, the INHIBITION is on record as 25.1%.
As to `CC(Cc1ccc(Cl)cc1)NC(=O)Nc1cnn(CC(N)=O)c1` (stereo unspecified), the INHIBITION was 22.5%.
In the case of `CC(C)CN1CCC2(CC1)CN(C(=O)C(C)C)C2`, the INHIBITION is reported as -69.1%.
As to `CCN1C(=O)C2(CCN(CCN(C)C)CC2)c2ccccc21`, the INHIBITION is recorded as -56.2%.
For `Cc1nc(CN2CCO[C@@H]3CC(COc4ccccn4)C[C@H]32)cs1` (stereo partly specified), the INHIBITION is recorded as -52.4%.
Consider `COC[C@H](C)Nc1cc(C)c2ccc(SC)cc2n1`, for which the INHIBITION stood at 75.5%.
In the case of `N#Cc1cccc(S(=O)(=O)Nc2c(F)cccc2N2CCCC2)c1`, the INHIBITION was found to be 74.1%.
